Records with an inconclusive call do not appear. Where a call stands in place of a potency, no number is given. Activity calls are given as the source filed them. Calls come from the whole dose curve; as a rule, active = well fitted inhibition curve with a large enough effect; inconclusive = small, poorly fitted or top-dose-only effect; inactive = flat fitted curve, though single readings scatter.
Potency is the fitted concentration of half-maximal effect.

A short description of the experiment: P-glycoprotein substrates identified in KB-8-5-11 adenocarcinoma cell line, qHTS therapeutic library screen (AID 1346987). Note: nearly all actives have a fitted effect of over 65% in size. The settings on record: KB-8-5-11 (P-gp overexpressing) viability, CellTiter-Glo, 72 h; series mostly up to 44.5 µM. The method in brief: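 Steps: plate 500 KB-8-5-11 cells/well in DMEM + 10% FCS (colchicine removed); pin compounds in dose-response; incubate 72 h, 37 degree C, 5% CO2; add CellTiter-Glo, 5 min; read luminescence.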
(Quantitative high-throughput screening tests each substance at several concentrations.)
As for `CCCCCCCCC(=O)NCc1ccc(O)c(OC)c1`, the Potency entry is “inactive”.

For `CCS(=O)(=O)C(C)(C)S(=O)(=O)CC`, the Potency result was “inactive”.

As for `N#Cc1nn(-c2c(Cl)cc(C(F)(F)F)cc2Cl)c(N)c1S(=O)C(F)(F)F` (stereo not given), the Potency result is “inactive”.

`CCOC(=O)c1cncn1C(C)c1ccccc1` (stereo not given): the Potency result is “inactive”.

Take `CNC(C)Cc1ccc2c(c1)OCO2` (stereo not given): the Potency result is “inactive”.

Take `CCOC(=O)NC(C)(C)Cc1ccc(Cl)cc1`: the Potency entry is “inactive”.

`CNC(C)Cc1ccccc1OC` (stereo not given): the Potency result is “inactive”.

In the case of `C#C[C@]1(O)C=C[C@H]2[C@@H]3CCC4=CC(=O)CC[C@@H]4[C@H]3CC[C@@]21CC`, the Potency was 6.51 µM (active).

`CC(Cc1ccccc1)NCc1ccccc1Cl` (stereo not given): the Potency entry was “inactive”.

In the case of `CCN(Cc1ccc(Cl)nc1)/C(=C/[N+](=O)[O-])NC`, the Potency entry was “inactive”.

Turning to `Cc1ccc(N=CN(C)C=Nc2ccc(C)cc2C)c(C)c1`, the Potency entry was “inactive”.

Take `OC(c1ccccc1)(c1ccccc1)C1CCNCC1`: the Potency result was “inactive”.

For the compound `NCc1cccnc1`, the Potency result was “inactive”.

Take `CC(Cc1ccc2c(c1)OCO2)NO` (stereo not given): the Potency entry is “inactive”.

Turning to `CCC1(c2cccc(O)c2)CCCCN(C)C1` (stereo not given), the Potency entry is “inactive”.

With `CC1=C2[C@H]3OC(=O)[C@@H](C)[C@@H]3CC[C@@]2(C)C=CC1=O`, the Potency entry is “inactive”.

In the case of `COc1cc(CC(C)N)cc2c1OCO2` (stereo not given), the Potency entry was “inactive”.

As for `CNC(=O)Oc1cccc2ccccc12`, the Potency result was “inactive”.

Turning to `CCC1(CC)C(=O)NC(=O)NC1=O`, the Potency entry was “inactive”.

Regarding `CCNc1nc(Cl)nc(NCC)n1`, the Potency entry is “inactive”.

(Values after PubChem BioAssay (NCATS).)
